tested on: LTK; conditions: concentration: 1 μM,replicates: in singlicate; n = 1
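Further: KINOMEscan kinase panel screen.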

**Q.** How did the “%Inh” value turn out when `C[C@@H]1CNc2c(sc3ccc4nc(-c5ccncc5)ccc4c23)C(=O)N1` was run?
**A.** 65%

**Q.** For `C[C@@H]1CCN(C(=O)N2CCCC2)C[C@@H]1N(C)c1ncnc2[nH]ccc12`, which “%Inh” value is on record?
**A.** 100%

**Q.** How did the “%Inh” value turn out when `Cl.c1ccc(Oc2ccc(Nc3ccnc4cc(-c5ccc(CN6CCNCC6)o5)ccc34)cc2)nc1` [GW567142] was run?
**A.** 0%

**Q.** With `COc1cc2c(Nc3ccc(NC(=O)c4ccccc4)cc3)ncnc2cc1OCCCN1CCOCC1` [GSK301329] as the compound, how does the “%Inh” value read?
**A.** 27%

**Q.** `c1ccc(Oc2ccc(Nc3ccnc4ccc(-c5ccccn5)cc34)cc2)cc1` [GW407034] was tested. Which “%Inh” value did it give?
**A.** 0%

**Q.** With `COc1cc2ncn(-c3cc(OCC4CCCCC4)c(C(N)=O)s3)c2cc1OC` [GSK204559] as the compound, how does the “%Inh” value read?
**A.** 10%

**Q.** With `C[C@@H]1CNc2c(sc3ccc4nc(-c5ccc(O)cc5)ccc4c23)C(=O)N1` as the compound, how does the “%Inh” value read?
**A.** 83%

**Q.** How did the “%Inh” value turn out when `NC(=O)c1ccc(-c2cc3ncnc(SCC(=O)O)c3s2)cc1` was run?
**A.** 0%

**Q.** `CS(=O)(=O)Nc1ccc(-c2ccnc3[nH]ccc23)cc1` [GSK993273] was tested. Which “%Inh” value did it give?
**A.** 0%

**Q.** Which “%Inh” value does the source give for `N#Cc1cccc(C(=O)NC2CCN(c3ccnc(Nc4ccc(F)cc4)n3)C2)c1` (stereo not drawn) [GSK1379708] here?
**A.** 0%

**Q.** Which “%Inh” value does the source give for `CS(=O)(=O)c1cccc(CNc2nc(Nc3ccc4c(c3)[C@@H]3C[C@@H]4CNC3=O)ncc2C(F)(F)F)c1` here?
**A.** 5%

**Q.** Which “%Inh” value does the source give for `COc1cc(Nc2nccc(N3CCC(NC(=O)c4cccc(C#N)c4)C3)n2)cc(OC)c1OC` (stereo not drawn) [GSK1379751] here?
**A.** 2%

**Q.** Which “%Inh” value does the source give for `CN1CCN(CCCNc2nccc(-c3c(-c4ccc(F)cc4)nn4cc(C(N)=O)ccc34)n2)CC1` [GW622475] here?
**A.** 39%

**Q.** With `CCOC(=O)N1CCC(n2cnc(-c3ccc(F)cc3)c2-c2ccnc(N)n2)CC1` [SB-219952] as the compound, how does the “%Inh” value read?
**A.** 17%

**Q.** `COC(=O)Nc1nc2cc(Oc3ccc(NC(=O)Nc4cc(C(F)(F)F)ccc4Cl)cc3)ccc2[nH]1.Cl` [GW697465] was tested. Which “%Inh” value did it give?
**A.** 36%

**Q.** Which “%Inh” value does the source give for `CS(=O)c1ccc(-c2coc3ccc(-c4n[nH]c(=O)o4)cc23)cc1` (stereo not drawn) here?
**A.** 0%

**Q.** How did the “%Inh” value turn out when `Cn1ccc2ncnc(Oc3ccc(NC(=O)Nc4cncc(C(F)(F)F)c4)c(Cl)c3)c21` was run?
**A.** 16%

**Q.** Which “%Inh” value does the source give for `Nc1nccc(-c2ccc3c(N)n[nH]c3c2)n1` [GSK1034945] here?
**A.** 8%

**Q.** With `NC(=O)Nc1sc(-c2ccc(F)cc2)cc1C(N)=O` [GW789449] as the compound, how does the “%Inh” value read?
**A.** 35%

**Q.** How did the “%Inh” value turn out when `CN1CCN(CCNc2nc3cc(Oc4ccc(NC(=O)Nc5cc(C(F)(F)F)ccc5F)cc4)ccc3[nH]2)CC1.Cl.Cl` [GW768504] was run?
**A.** 19%

**Q.** With `Cl.Nc1n[nH]c2cc(-c3ccccn3)ccc12` [GSK2189892] as the compound, how does the “%Inh” value read?
**A.** 0%

**Q.** `CCn1c(-c2nonc2N)nc2cncc(CNC3CCNCC3)c21.Cl` [SB-747651] was tested. Which “%Inh” value did it give?
**A.** 25%

**Q.** For `Cn1ccc2ncnc(Oc3ccc(NC(=O)Nc4cccc(C(F)(F)F)c4)c(Cl)c3)c21`, which “%Inh” value is on record?
**A.** 56%

tested on: LYN; conditions: concentration: 1 μM,replicates: in singlicate; n = 1

**Q.** Which “%Inh” value does the source give for `Cn1ccc2ncnc(Oc3ccc(NC(=O)Nc4cc(C(C)(C)C)on4)c(Cl)c3)c21` here?
**A.** 95.4%

**Q.** Which “%Inh” value does the source give for `CC(=O)Nc1ccc(-c2cc3ncnc(SCC(=O)O)c3s2)cc1` here?
**A.** 9%

**Q.** `CN(c1ccccc1CNc1nc(Nc2ccc3c(c2)CC(=O)N3)ncc1C(F)(F)F)S(C)(=O)=O` was tested. Which “%Inh” value did it give?
**A.** 26%

**Q.** How did the “%Inh” value turn out when `FC(F)(F)c1cc(Br)cc(Nc2nccc(-c3cnn4ncccc34)n2)c1` [GW810578] was run?
**A.** 8%

**Q.** For `O=C1NCCc2[nH]c(-c3ccncc3)cc21`, which “%Inh” value is on record?
**A.** 0%

**Q.** Which “%Inh” value does the source give for `O=C(Nc1cccc(C(F)(F)F)c1)c1cccc(Oc2ccc3nccn3n2)c1` here?
**A.** 37%

**Q.** For `Cc1ccc(CC(=O)N2CCc3cc(-c4cn(C)c5ncnc(N)c45)ccc32)cc1` [GSK2634758], which “%Inh” value is on record?
**A.** 23%

**Q.** With `COC(=O)c1cccc(NC(=O)NC2CCN(c3ccnc(NCc4ccc(F)cc4)n3)CC2)c1` [GSK1379860] as the compound, how does the “%Inh” value read?
**A.** 0%

**Q.** How did the “%Inh” value turn out when `Cn1ccc2ncnc(Oc3ccc(NC(=O)Nc4ccnc(C(F)(F)F)c4)c(Cl)c3)c21` was run?
**A.** 6%

**Q.** For `O=C(NOCC1CC1)c1cc(Br)c(F)c(F)c1Nc1ccc(I)cc1Cl`, which “%Inh” value is on record?
**A.** 9%

**Q.** For `COc1ccc(Nc2nccc(N3CCC(NC(=O)c4cccc(C#N)c4)C3)n2)cc1` (stereo not drawn) [GSK1379730], which “%Inh” value is on record?
**A.** 0%

**Q.** How did the “%Inh” value turn out when `COc1cccc(C2=C(Nc3cccc(Cl)c3)C(=O)NC2=O)c1` [SB-341556] was run?
**A.** 0%

**Q.** How did the “%Inh” value turn out when `Cc1n[nH]c2cc(Nc3ccnc(Nc4cccc(CN5CCOCC5)c4)n3)ccc12` [GW682569] was run?
**A.** 25%

**Q.** `C[C@@H]1CNc2c(sc3ccc4nc(-c5ccncc5)ccc4c23)C(=O)N1` was tested. Which “%Inh” value did it give?
**A.** 6%

**Q.** For `C[C@@H]1CCN(C(=O)N2CCCC2)C[C@@H]1N(C)c1ncnc2[nH]ccc12`, which “%Inh” value is on record?
**A.** 0%

**Q.** Which “%Inh” value does the source give for `Cl.c1ccc(Oc2ccc(Nc3ccnc4cc(-c5ccc(CN6CCNCC6)o5)ccc34)cc2)nc1` [GW567142] here?
**A.** 4%

**Q.** For `COc1cc2c(Nc3ccc(NC(=O)c4ccccc4)cc3)ncnc2cc1OCCCN1CCOCC1` [GSK301329], which “%Inh” value is on record?
**A.** 52%

**Q.** How did the “%Inh” value turn out when `c1ccc(Oc2ccc(Nc3ccnc4ccc(-c5ccccn5)cc34)cc2)cc1` [GW407034] was run?
**A.** 22%

**Q.** With `COc1cc2ncn(-c3cc(OCC4CCCCC4)c(C(N)=O)s3)c2cc1OC` [GSK204559] as the compound, how does the “%Inh” value read?
**A.** 0%

**Q.** With `C[C@@H]1CNc2c(sc3ccc4nc(-c5ccc(O)cc5)ccc4c23)C(=O)N1` as the compound, how does the “%Inh” value read?
**A.** 4%

**Q.** For `NC(=O)c1ccc(-c2cc3ncnc(SCC(=O)O)c3s2)cc1`, which “%Inh” value is on record?
**A.** 23%

**Q.** Which “%Inh” value does the source give for `CS(=O)(=O)Nc1ccc(-c2ccnc3[nH]ccc23)cc1` [GSK993273] here?
**A.** 0%

**Q.** With `N#Cc1cccc(C(=O)NC2CCN(c3ccnc(Nc4ccc(F)cc4)n3)C2)c1` (stereo not drawn) [GSK1379708] as the compound, how does the “%Inh” value read?
**A.** 0%

**Q.** How did the “%Inh” value turn out when `CS(=O)(=O)c1cccc(CNc2nc(Nc3ccc4c(c3)[C@@H]3C[C@@H]4CNC3=O)ncc2C(F)(F)F)c1` was run?
**A.** 25%

**Q.** For `COc1cc(Nc2nccc(N3CCC(NC(=O)c4cccc(C#N)c4)C3)n2)cc(OC)c1OC` (stereo not drawn) [GSK1379751], which “%Inh” value is on record?
**A.** 0%

**Q.** With `CN1CCN(CCCNc2nccc(-c3c(-c4ccc(F)cc4)nn4cc(C(N)=O)ccc34)n2)CC1` [GW622475] as the compound, how does the “%Inh” value read?
**A.** 0%

**Q.** How did the “%Inh” value turn out when `COc1cccc(OC)c1C(=O)Nc1cccc(-c2nn3ccccc3c2-c2ccnc(Nc3cccc(F)c3)n2)c1` [GSK361065] was run?
**A.** 8%

**Q.** How did the “%Inh” value turn out when `CCOC(=O)N1CCC(n2cnc(-c3ccc(F)cc3)c2-c2ccnc(N)n2)CC1` [SB-219952] was run?
**A.** 9%

**Q.** `COC(=O)Nc1nc2cc(Oc3ccc(NC(=O)Nc4cc(C(F)(F)F)ccc4Cl)cc3)ccc2[nH]1.Cl` [GW697465] was tested. Which “%Inh” value did it give?
**A.** 75%

**Q.** `CS(=O)c1ccc(-c2coc3ccc(-c4n[nH]c(=O)o4)cc23)cc1` (stereo not drawn) was tested. Which “%Inh” value did it give?
**A.** 16%

**Q.** For `Cn1ccc2ncnc(Oc3ccc(NC(=O)Nc4cncc(C(F)(F)F)c4)c(Cl)c3)c21`, which “%Inh” value is on record?
**A.** 32%

**Q.** Which “%Inh” value does the source give for `Nc1nccc(-c2ccc3c(N)n[nH]c3c2)n1` [GSK1034945] here?
**A.** 0%

**Q.** How did the “%Inh” value turn out when `NC(=O)Nc1sc(-c2ccc(F)cc2)cc1C(N)=O` [GW789449] was run?
**A.** 0%

**Q.** How did the “%Inh” value turn out when `CN1CCN(CCNc2nc3cc(Oc4ccc(NC(=O)Nc5cc(C(F)(F)F)ccc5F)cc4)ccc3[nH]2)CC1.Cl.Cl` [GW768504] was run?
**A.** 12%

**Q.** `Cl.Nc1n[nH]c2cc(-c3ccccn3)ccc12` [GSK2189892] was tested. Which “%Inh” value did it give?
**A.** 0%

**Q.** Which “%Inh” value does the source give for `CCn1c(-c2nonc2N)nc2cncc(CNC3CCNCC3)c21.Cl` [SB-747651] here?
**A.** 0%

**Q.** `Cn1ccc2ncnc(Oc3ccc(NC(=O)Nc4cccc(C(F)(F)F)c4)c(Cl)c3)c21` was tested. Which “%Inh” value did it give?
**A.** 63%

From paper PMC5540273 (PLoS ONE, 2017)
